Targets with the largest changes are over-represented here; the source holds about 21,000 in all.
Compound: Cc1cc(ccc1-c1ccccc1)C(=O)N1CCCN(CC1)C(=O)CCl [compound 10]
Assay: probe-labelled cysteine peptide fold change vs DMSO (competition) (log2 fold change); higher = less target engagement (more negative = stronger competition)
Conditions: THP-1, incubation time: 4 h
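Note: competitive profiling in live THP-1 cells: cysteine peptides tagged with an iodoacetamide desthiobiotin (IA-DTB) probe, intensity after compound treatment relative to DMSO-treated cells.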

UniProt Q05BQ5, sequence (Q05BQ5 whole entry, looked up): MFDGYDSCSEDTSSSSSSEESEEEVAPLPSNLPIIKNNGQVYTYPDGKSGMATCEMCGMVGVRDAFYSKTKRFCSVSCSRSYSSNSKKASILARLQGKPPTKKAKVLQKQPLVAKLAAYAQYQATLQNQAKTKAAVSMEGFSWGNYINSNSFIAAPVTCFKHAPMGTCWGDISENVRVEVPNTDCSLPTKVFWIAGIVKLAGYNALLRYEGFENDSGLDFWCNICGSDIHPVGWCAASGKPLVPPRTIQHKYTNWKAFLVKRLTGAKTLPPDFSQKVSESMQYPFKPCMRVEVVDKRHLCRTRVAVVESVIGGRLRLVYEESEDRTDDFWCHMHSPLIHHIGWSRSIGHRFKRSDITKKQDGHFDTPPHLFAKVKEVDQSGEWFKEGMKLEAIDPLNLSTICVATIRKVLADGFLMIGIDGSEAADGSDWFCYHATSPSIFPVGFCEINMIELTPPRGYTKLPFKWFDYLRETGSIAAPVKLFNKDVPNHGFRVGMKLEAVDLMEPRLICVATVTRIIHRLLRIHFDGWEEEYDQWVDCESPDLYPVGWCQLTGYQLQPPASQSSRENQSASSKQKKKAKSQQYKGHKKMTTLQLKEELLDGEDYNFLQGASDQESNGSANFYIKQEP
UniProt Q99698, sequence (Q99698 whole entry, looked up): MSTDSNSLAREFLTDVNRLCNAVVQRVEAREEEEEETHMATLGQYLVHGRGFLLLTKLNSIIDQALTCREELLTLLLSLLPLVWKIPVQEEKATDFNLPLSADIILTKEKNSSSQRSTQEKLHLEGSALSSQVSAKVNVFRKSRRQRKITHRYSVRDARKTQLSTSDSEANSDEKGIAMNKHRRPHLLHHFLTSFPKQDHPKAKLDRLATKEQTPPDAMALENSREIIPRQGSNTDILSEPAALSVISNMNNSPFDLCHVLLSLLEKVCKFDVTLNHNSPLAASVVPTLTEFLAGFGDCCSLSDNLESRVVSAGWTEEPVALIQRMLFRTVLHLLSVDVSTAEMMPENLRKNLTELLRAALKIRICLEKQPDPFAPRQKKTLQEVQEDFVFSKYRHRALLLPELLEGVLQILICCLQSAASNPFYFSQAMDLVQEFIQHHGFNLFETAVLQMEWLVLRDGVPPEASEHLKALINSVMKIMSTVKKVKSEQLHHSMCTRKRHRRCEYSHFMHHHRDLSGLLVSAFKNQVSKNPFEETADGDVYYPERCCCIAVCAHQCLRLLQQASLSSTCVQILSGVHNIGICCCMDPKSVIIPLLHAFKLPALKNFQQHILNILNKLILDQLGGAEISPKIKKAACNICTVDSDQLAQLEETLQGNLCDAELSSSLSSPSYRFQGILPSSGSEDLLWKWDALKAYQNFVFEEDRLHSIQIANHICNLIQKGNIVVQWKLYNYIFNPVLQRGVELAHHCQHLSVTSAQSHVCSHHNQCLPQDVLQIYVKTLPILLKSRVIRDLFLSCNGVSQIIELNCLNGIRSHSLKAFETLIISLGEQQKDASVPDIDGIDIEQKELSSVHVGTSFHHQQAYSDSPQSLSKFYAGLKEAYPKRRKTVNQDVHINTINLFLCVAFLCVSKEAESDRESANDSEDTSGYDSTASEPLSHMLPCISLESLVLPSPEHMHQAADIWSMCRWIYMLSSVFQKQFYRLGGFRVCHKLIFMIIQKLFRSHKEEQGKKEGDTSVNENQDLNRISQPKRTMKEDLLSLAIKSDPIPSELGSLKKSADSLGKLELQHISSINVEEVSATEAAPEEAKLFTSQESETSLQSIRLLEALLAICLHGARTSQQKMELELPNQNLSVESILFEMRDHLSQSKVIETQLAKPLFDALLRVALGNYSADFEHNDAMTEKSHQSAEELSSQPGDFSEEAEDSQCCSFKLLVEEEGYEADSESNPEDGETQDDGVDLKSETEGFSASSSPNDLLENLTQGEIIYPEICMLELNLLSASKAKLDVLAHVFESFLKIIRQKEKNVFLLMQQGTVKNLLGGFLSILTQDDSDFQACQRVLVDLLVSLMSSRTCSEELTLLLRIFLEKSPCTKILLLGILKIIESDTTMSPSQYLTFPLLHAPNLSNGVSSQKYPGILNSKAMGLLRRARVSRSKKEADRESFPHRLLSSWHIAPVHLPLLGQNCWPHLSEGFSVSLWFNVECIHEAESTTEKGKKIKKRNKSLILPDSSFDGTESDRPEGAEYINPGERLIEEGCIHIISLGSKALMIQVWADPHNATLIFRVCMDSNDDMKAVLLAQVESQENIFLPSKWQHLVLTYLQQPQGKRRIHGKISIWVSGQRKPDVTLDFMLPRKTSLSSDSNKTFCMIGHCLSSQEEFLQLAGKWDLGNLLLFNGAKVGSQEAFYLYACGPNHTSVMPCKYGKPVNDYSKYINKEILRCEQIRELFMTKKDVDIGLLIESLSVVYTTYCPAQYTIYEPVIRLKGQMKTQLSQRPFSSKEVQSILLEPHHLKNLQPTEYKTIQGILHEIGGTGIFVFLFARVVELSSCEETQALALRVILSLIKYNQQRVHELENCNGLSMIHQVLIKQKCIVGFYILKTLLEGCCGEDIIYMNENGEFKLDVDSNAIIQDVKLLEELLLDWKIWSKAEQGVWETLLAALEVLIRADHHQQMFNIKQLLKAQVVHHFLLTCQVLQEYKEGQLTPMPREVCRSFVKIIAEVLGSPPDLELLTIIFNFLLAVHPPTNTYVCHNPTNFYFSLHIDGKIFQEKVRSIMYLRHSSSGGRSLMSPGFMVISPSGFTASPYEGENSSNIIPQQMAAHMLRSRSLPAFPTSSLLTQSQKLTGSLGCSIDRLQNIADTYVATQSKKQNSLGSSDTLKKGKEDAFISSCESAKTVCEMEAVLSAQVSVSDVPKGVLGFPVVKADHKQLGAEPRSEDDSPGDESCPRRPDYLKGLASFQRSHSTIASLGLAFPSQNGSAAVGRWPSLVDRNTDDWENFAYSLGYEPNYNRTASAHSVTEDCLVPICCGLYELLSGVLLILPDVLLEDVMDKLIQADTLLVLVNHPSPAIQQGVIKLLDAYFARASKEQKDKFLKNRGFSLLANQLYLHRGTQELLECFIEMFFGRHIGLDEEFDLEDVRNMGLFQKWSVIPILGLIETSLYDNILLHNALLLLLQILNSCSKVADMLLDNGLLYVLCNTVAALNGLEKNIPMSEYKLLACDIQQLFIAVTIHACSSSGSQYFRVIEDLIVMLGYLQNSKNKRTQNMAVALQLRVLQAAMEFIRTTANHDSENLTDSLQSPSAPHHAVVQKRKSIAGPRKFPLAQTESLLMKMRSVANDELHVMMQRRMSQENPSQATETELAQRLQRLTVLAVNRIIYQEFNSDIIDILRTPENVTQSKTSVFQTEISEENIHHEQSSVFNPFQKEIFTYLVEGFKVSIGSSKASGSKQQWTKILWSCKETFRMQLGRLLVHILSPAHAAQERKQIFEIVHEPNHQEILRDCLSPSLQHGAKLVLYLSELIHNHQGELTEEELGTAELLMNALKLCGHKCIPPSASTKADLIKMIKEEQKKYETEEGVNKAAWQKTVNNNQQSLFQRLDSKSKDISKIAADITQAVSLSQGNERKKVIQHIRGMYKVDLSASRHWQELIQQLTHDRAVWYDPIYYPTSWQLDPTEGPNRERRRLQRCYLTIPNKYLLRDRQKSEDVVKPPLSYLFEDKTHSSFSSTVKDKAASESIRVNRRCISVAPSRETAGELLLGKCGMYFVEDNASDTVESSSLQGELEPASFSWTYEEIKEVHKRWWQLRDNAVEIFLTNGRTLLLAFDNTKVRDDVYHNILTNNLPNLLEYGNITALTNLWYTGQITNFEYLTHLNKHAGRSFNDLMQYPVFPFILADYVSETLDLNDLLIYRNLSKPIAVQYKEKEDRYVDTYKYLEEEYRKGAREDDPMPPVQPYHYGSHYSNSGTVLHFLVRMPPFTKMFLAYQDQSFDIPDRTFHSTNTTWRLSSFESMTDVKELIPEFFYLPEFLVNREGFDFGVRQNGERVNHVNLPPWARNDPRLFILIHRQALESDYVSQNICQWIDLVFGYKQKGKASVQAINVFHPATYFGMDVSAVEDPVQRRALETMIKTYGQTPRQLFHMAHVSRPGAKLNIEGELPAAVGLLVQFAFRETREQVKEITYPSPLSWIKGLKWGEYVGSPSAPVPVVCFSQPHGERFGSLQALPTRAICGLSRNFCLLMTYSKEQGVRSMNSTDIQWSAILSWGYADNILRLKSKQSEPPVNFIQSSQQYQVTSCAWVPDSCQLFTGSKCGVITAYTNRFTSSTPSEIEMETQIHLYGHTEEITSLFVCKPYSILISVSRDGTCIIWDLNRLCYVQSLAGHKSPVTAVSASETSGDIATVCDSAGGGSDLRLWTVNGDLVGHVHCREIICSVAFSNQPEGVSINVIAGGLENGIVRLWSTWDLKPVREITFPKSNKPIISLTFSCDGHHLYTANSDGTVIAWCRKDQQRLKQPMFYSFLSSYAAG
UniProt O95232, sequence (O95232 whole entry, looked up): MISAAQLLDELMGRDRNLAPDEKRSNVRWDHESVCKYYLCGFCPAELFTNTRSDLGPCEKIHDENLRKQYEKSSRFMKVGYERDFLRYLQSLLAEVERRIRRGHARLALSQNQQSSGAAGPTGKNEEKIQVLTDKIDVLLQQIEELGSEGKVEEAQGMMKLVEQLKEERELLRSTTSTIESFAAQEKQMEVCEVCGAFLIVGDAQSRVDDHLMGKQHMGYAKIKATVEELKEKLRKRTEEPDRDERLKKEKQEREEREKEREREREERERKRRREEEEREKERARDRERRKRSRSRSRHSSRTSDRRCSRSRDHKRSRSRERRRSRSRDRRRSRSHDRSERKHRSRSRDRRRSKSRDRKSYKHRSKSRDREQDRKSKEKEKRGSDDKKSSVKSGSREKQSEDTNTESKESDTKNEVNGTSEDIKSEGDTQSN
UniProt Q9ULC4, sequence (Q9ULC4 whole entry, looked up): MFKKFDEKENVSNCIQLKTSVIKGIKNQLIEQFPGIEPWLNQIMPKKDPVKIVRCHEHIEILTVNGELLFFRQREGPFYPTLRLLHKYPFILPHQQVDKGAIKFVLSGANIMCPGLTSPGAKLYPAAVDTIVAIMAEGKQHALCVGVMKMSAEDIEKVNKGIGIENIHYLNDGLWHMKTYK

Target	probe-labelled cysteine peptide fold change (10 µM)	probe-labelled cysteine peptide fold change (50 µM)
LRP1_Q07954_3021_GGDPHSCK (UniProt Q07954)	-0.193	-0.308
MPP1_Q00013_454_KLQEAFDQACSSPQWVPVSWVY (UniProt Q00013)	-0.0366	-0.104
MATR3_P43243_230_CRDDSFFGETSHNYHK (UniProt P43243)	0.00308	-0.311
MCM2_P49736_406_DAILLADLVDSCK (UniProt P49736)	-0.0605	0.3
MTMR6_Q9Y217_214_CLEDEHLLQAISK (UniProt Q9Y217)	-0.103	-0.217
MCRS1_Q96EZ8_84_CSGSEPSSSEK (UniProt Q96EZ8)	-0.0254	-0.104
LRPPRC_P42704_380_EDGPSVFGSFFLQHCVTMNTPVEK (UniProt P42704)	0.0471	0.322
MYBBP1A_Q9BQG0_890_RYCHDLGER (UniProt Q9BQG0)	0.104	0.125
MCM5_P33992_221_CVDFQTLK (UniProt P33992)	0.05	-0.397
LIMS1_P48059_240+252_GLAYCETHYNQLFGDVCFHCNR (UniProt P48059)	0.0277	0.118
MUT_P22033_560_CTVGEITDALK (UniProt P22033)	0.0307	0.0797
LPP_Q93052_524_SLDGIPFTVDAGGLIHCIEDFHKK (UniProt Q93052)	-0.0384	-0.452
MARS_P56192_309_QWNTLYLCGTDEYGTATETK (UniProt P56192)	-0.0161	0.0949
MTA3_Q9BTC8_109_CSVALLNETESVLSYLDK (UniProt Q9BTC8)	0.791	0.971
MAP2K6_P52564_216_TIDAGCK (UniProt P52564)	-0.048	0.239
MOB4_Q9Y3A3_134_HTLDGAACLLNSNK (UniProt Q9Y3A3)	-1.14	-3.77
MBD2_Q9UBB5_111_GRPPSGGSGLGGDGGGCGGGGSGGGGAPR (UniProt Q9UBB5)	-0.142	-1.1
MAP4K1_Q92918_334+335_SSSLGIPDADCCR (UniProt Q92918)	-0.26	-1.18
MMS19_Q96T76_750_ELLELSCCHSCPFSSTAAAK (UniProt Q96T76)	-0.103	-1.11

Target	probe-labelled cysteine peptide fold change (10 µM)	probe-labelled cysteine peptide fold change (50 µM)
MGAT2_Q10469_378_IFHAGDCGMHHK (UniProt Q10469)	-0.125	-0.149
MAP4K1_Q92918_335_SSSLGIPDADCCR (UniProt Q92918)	-0.294	-1.09
MTRR_Q9UBK8_64_AIAEEICEQAVVHGFSADLHCISESDKYDLK (UniProt Q9UBK8)	-0.113	-0.379
MAZ_P56270_424_VHSQGPHHVCELCNK (UniProt P56270)	0.033	-0.236
MIB1_Q86YT6_103_CAECTNYDLCTVCYHGDK (UniProt Q86YT6)	0.0824	-0.0966
LYSMD2_Q8IV50_106_LFTNDCIFLK (UniProt Q8IV50)	-0.192	-1.77
LIMS1_P48059_281_AWCVNCFACSTCNTK (UniProt P48059)	0.00276	0.175
LSM2_Q9Y333_26_DVVVELKNDLSICGTLHSVDQYLNIK (UniProt Q9Y333)	0.0504	-0.543
MBTD1_Q05BQ5_288_VSESMQYPFKPCMR (UniProt Q05BQ5)	0.00855	0.00392
MCTS1_Q9ULC4_144_QHALCVGVMK (UniProt Q9ULC4)	0.104	-0.154
LYST_Q99698_2223_SEDDSPGDESCPR (UniProt Q99698)	-0.367	-1.41
MSI1_O43347_167_VCEIHFHEINNK<|>MSI2_Q96DH6_168_VCEIHFHEINNK (UniProt Q96DH6+O43347)	0.163	0.236
MORC3_Q14149_15_LSALCPK (UniProt Q14149)	-0.27	-1.37
MTR_Q99707_798_NIVGVVLGCNNFR (UniProt Q99707)	0.00546	-0.26
MTHFD1L_Q6UB35_906_YTQQGFGNLPICMAK (UniProt Q6UB35)	-0.063	-0.0614
LUC7L3_O95232_58_SDLGPCEK (UniProt O95232)	-0.112	-0.363
LRRC40_Q9H9A6_227_HLDCNSNLLETIPPELAGMESLELLYLRR (UniProt Q9H9A6)	-0.229	-0.459
MAP1S_Q66K74_435+440_VLFPGCTPPACLLDGLVR (UniProt Q66K74)	-0.0708	-0.133
MCCC2_Q9HCC0_267_AATGEEVSAEDLGGADLHCR (UniProt Q9HCC0)	-0.421	-1.1

Source: the supplement of paper PMC12067093, “Discovery and optimisation of a covalent ligand for TRIM25 and its application to targeted protein ubiquitination” (Chemical Science, 2025)
